Measurements published in PubChem BioAssay (NCATS).
Records with an inconclusive call do not appear. Entries that show only a call come without a potency. Active and inactive are the calls of the source. The call rests on the fitted dose curve; in most records, active means well fitted inhibition curve with a large enough effect; inconclusive means small, poorly fitted or top-dose-only effect; inactive means no such curve, though single readings can be large or run the other way.

Tested on: Zika virus NS2B-NS3 protease (unlinked)
Experiment: Optimization of GU AMC qHTS for Zika virus inhibitors: Unlinked NS2B-NS3 protease assay (AID 1347151); further: nearly all actives have a fitted effect of over 80% in size
Details: recombinant ZIKV NS2B-NS3 protease, fluorogenic AMC substrate; series mostly up to 52.5 µM
In short: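 Noncovalent complex of NS2B hydrophilic domain and NS3 protease domain, 25 nM final, in 10 mM Tris-HCl pH 8.0, 0.01% Tween 20. AMC fluorescence change over 15 min at room temperature was fitted to a 4-parameter Hill equation.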
Potency means the concentration at half of the fitted maximal effect.

Q: Which Potency does the source give for `Oc1ccc2c3c1O[C@H]1c4[nH]c5ccccc5c4C[C@@]4(O)C(C2)N(CC2CC2)CCC314` (stereo partly drawn) here?
A: Its Potency is “inactive”.

Q: Which Potency does the source give for `CO[C@H]1CC=C2CCN3CCC4=C(CC(=O)OC4)[C@]23C1` here?
A: Its Potency is “inactive”.

Q: With `COC(=O)N1CCN(C(=O)Cc2ccc(Cl)c(Cl)c2)C(CN2CCCC2)C1` (stereo not drawn) as the compound, how does the Potency read?
A: The Potency was “inactive”.

Q: How did the Potency turn out when `Cc1o[nH]c(=O)c1CC(N)C(=O)O` (stereo not drawn) was run?
A: The Potency was “inactive”.

Q: `CN1CCC(c2c[nH]c3ccc(O)cc23)CC1` was tested. Which Potency did it give?
A: The Potency was “inactive”.

Q: Which Potency does the source give for `COc1ccc2[nH]cc(CCN)c2c1` here?
A: Its Potency is “inactive”.

Q: With `O=[N+]([O-])c1ccc2nc(N3CCNCC3)ccc2c1` as the compound, how does the Potency read?
A: The Potency was “inactive”.

Q: With `Cc1[nH]c2ccc(O)cc2c1CCN` as the compound, how does the Potency read?
A: Its Potency is “inactive”.

Q: For `CCNC(=O)[C@H]1O[C@@H](n2cnc3c(N)ncnc32)[C@H](O)[C@@H]1O`, which Potency is on record?
A: The Potency was “inactive”.

Q: With `Ic1ccccc1CNC1C2CCN(CC2)C1C(c1ccccc1)c1ccccc1` (stereo not drawn) as the compound, how does the Potency read?
A: The Potency was “inactive”.

Q: `CC(C)(O)[C@@H]1C2OC(=O)[C@@H]1[C@]1(O)C[C@H]3O[C@]34C(=O)O[C@H]2[C@]14C` (tested in a mixture with another compound) was tested. Which Potency did it give?
A: Its Potency is “inactive”.

Q: How did the Potency turn out when `Nc1ccc(CCN2CCN(c3cccc(C(F)(F)F)c3)CC2)cc1` was run?
A: Its Potency is “inactive”.

Q: How did the Potency turn out when `CN1CC[C@@]2(C)c3cc(OC(=O)Nc4ccccc4)ccc3N(C)[C@@H]12` was run?
A: The Potency was “inactive”.

Q: For `CC(C)(C)c1cc(C=C(C#N)C#N)cc(C(C)(C)C)c1O`, which Potency is on record?
A: The Potency was 10.6 µM (active).

Q: Which Potency does the source give for `CCN1C[C@@]2(COC)C3[C@@H](OC)C4[C@@H]1C3([C@@H]1C[C@]3(O)[C@H](OC(=O)c5ccccc5)[C@@H]1[C@]4(OC(C)=O)[C@@H](O)[C@@H]3OC)[C@H](OC)C[C@H]2O` here?
A: Its Potency is “inactive”.

Q: `C=CCN1CCC23c4c5ccc(O)c4O[C@H]2C(=O)CC[C@@]3(O)C1C5` (stereo partly drawn) was tested. Which Potency did it give?
A: Its Potency is “inactive”.

Q: Which Potency does the source give for `CCCN(CCC)[C@@H]1CCc2cccc(O)c2C1` here?
A: The Potency was “inactive”.

Q: Which Potency does the source give for `Cc1c2ccncc2c(C)c2c1[nH]c1ccccc12` here?
A: Its Potency is 21.2 µM (active).

Q: With `CC(N)Cc1c[nH]c2ccc(OCc3cccs3)cc12` (stereo not drawn) as the compound, how does the Potency read?
A: Its Potency is “inactive”.

Q: How did the Potency turn out when `CC(N)Cc1c[nH]c2ccc(O)cc12` (stereo not drawn) was run?
A: The Potency was “inactive”.

Q: How did the Potency turn out when `Oc1ccc2c3c1O[C@H]1c4oc5ccccc5c4C[C@@]4(O)C(C2)N(CC2CC2)CCC314` (stereo partly drawn) was run?
A: The Potency was “inactive”.

Q: `N=C(N)c1ccc(CS(=O)(=O)F)cc1` was tested. Which Potency did it give?
A: The Potency was “inactive”.

Q: How did the Potency turn out when `Clc1ccc(N2CC3CCC(C2)N3)nn1` was run?
A: Its Potency is “inactive”.
